Source: PubChem BioAssay AID1948 (National Center for Advancing Translational Sciences (NCATS), 2009)
Among all 110,000 compounds or so, about 20 (0.02%) were called active. Roughly 2% stayed inconclusive and do not appear here. Calls come from the whole dose curve; as a rule, active = well fitted activation curve with a large enough effect; inconclusive = small, poorly fitted or top-dose-only effect; inactive = no such curve, though single readings can be large or run the other way. Shown is part of a subset that was picked to be rich in actives.

Test: qHTS Assay for Compounds that Induce Erasure of Genomic Imprints;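 note: 0% = negative control wells on the plate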
Details: mouse ES Peg3-LacZ reporter, beta-gal luminescence, 40 h; series mostly up to 10.9 µM; activity change, positive = activation: at the top concentration
Source text: qHTS Assay for Compounds that Induce Erasure of Genomic Imprints NIH Chemical Genomics Center [NCGC] NIH Molecular Libraries Screening Centers Network [MLSCN] Assay Submitter (PI): JEFFRIES, SEAN, NCGC, University of Cambridge NCGC Peg3 Imprinting Assay Overview Genomic imprinting is the epigenetic process whereby genes are expressed in a parent of origin fashion. […] Unlike some forms of epigenetic silencing that can be overcome by overexpression of transcription factors, genomic imprinting stably represses the expression of one allele despite potentially high levels of expression from the other allele. […] During mouse embryonic day 11.5 imprints are erased in PGCs so that sex specific imprints can be reestablished during gametogenesis. Embryonic germ (EG) cells can be derived from developing PGCs at embryonic day 11.5 and these cells often lack genomic imprints. […] Embryonic stem (ES) cells are a cell type similar to EG cells in phenotype and transcriptional profile, yet ES cells maintain genomic imprints. This similarity between ES and EG cells prompted us to use ES cells to look for factors which could induce imprint erasure. To investigate the stability of genomic imprinting, ES cells were derived from mice with an insertion of a LacZ-Neomycin reporter construct in the Peg3 locus. Peg3 is an imprinted locus where gene expression is restricted to the paternal allele. […] Using LacZ expression we are able to monitor the state of the Peg3 imprint. In order to dissect the mechanisms involved in imprint erasure using a forward chemical genetics approach we developed a cell based phenotype assay using an endogenous silence imprinted locus. This assay utilizes maternally inherited Peg3LacZ-Neo ES cells by monitoring the LacZ expression from the normally silent Peg3 allele. To facilitate screening, high-density feeder-free ES cell culture has been optimized so that ES cells can be grown in 1536 for over four days without feeding or washes. The assay uses a luminescence based read out for LacZ activity and is a homogenous assay optimal for HTS.
NCGC Peg3 Imprinting Assay Protocol Summary ES cell lines were derived from blastocysts taken from Peg3LacZ-Neo x129 matings. Lines were sexed and genotyped for the Peg3LacZ-Neo allele. Female cells carrying the reporter allele were used in this study. Cells were derived on a layer of mouse embryonic fibroblasts and passaged multiple times before switching to feeder free culture. Cells were maintained feeder free on gelatin coated dishes in DMEM/F12 media supplemented with 15% FBS, 2mM L-glutamine, 100 units/ml penicillin, 100ug/ml streptomycin, 0.1mM MEM nonessential amino acids, 1mM sodium pyruvate, 0.1% sodium bicarbonate, 0.1mM 2-Mercaptoethanol, and 400 units/ml leukemia inhibitory factor (LIF) at 37C with 5% CO2. The assay was performed in 1536-well format. A single luminescence read was taken at the end of the assay and the data was normalized by plate to internal negative controls. Maximum efficacy and AC50 values were calculated from dose-response data using the standard Hill equation. 1536 well plates were filled with 0.5ul of 0.1% gelatin per well, spun down and incubated for at least 30 min at 37C. The ES cells were then trypsini Peg3 1536-well assay protocol: (1)Plate 0.5ul/well 0.1% gelatin in white tissue culture treated 1536-well plates, spin and incubate at 37C for at least 30 min. (2)Add 5ul/well (300 cells) of ES cell suspension from freshly trypsinized cells and incubate at 37C, 5% CO2 for 40 hours. (3)Add 5ul/well of freshly prepared BetaGlo solution and incubate at room temperature for 5 minutes. (4)Read luminescence on the ViewLux plate reader. Keywords Genomic Imprinting, Germ Cells, Embryonic Stem Cell, DNA Methylation, Peg3, qHTS, NIH roadmap, NCGC

Activity change, positive = activation, inactive:
COc1cc(C(=O)Nc2ccc(OCc3cc(=O)n4ccc(C)cc4n3)cc2)cc(OC)c1OC -13.3%
CCc1cccc(NC(=O)CSc2nccn2C)c1 -8.86%
COc1ccc(S(=O)(=O)NCCSc2nnnn2-c2ccccc2)cc1 -6.91%
CCOc1ccc(OCC)c(NC(=O)c2c(C)nn(-c3ccccc3)c2-n2cccc2)c1 -4.23%
Cc1c(Cl)cccc1NC(=O)C(=O)NCCc1csc2nc(-c3ccccc3F)nn12 -1.33%
CC(Sc1oc(-c2ccco2)nc1S(=O)(=O)c1ccc(Br)cc1)c1ccccc1 (stereo unspecified) -9.57%
Cc1cc(Cl)ccc1OCC(=O)N(Cc1ccc(N(C)C)cc1)C1CCS(=O)(=O)C1 (stereo unspecified) 10.5%
COc1ccc(Cc2nc3ccc(C(=O)NCc4ccccc4C)cc3o2)cc1 -10.1%
CC(=O)Nc1cc(C(=O)NCc2ccc(F)cc2Cl)ccc1Sc1ccc(Cl)cc1 3.52%
COc1ccc(-c2nc3ccccc3o2)cc1NC(=O)c1cc([N+](=O)[O-])ccc1N1CCOCC1 -12.3%
Cn1c(=O)c2c(nc(SCC(=O)Nc3ccc(F)cc3)n2Cc2ccccc2)n(C)c1=O -8.43%
CC(=O)OC1=C(C(C)=O)N(Cc2ccccc2)S(=O)(=O)c2ccccc21 -8.79%
CCOc1ccccc1NC(=O)Cn1c(=O)n(-c2cccc(C)c2)c(=O)c2c1c1cc(OC)ccc1n2C -9.1%
CCc1nn(CC(=O)NCC(C)c2ccccc2)c(=O)c2cc3occc3n12 (stereo unspecified) -4.37%
Fc1ccccc1Oc1ncnc2c1oc1ccccc12 13.2%
COc1ccc(OC)c(NC(=O)CN2CCCN(Cc3cc(C)ccc3C)S2(=O)=O)c1 -5.63%
O=C(Nc1c(C(=O)N2CCN(c3ccc(F)cc3)CC2)oc2ccccc12)c1ccco1 14.6%
COc1ccccc1CNCc1ccc(C(=O)O)s1 24.7%
O=C(C1CCC(Cn2c(=O)c3sccc3n(Cc3ccccc3F)c2=O)CC1)N1CCCCC1 (stereo unspecified) 9.72%
COc1ccc(OC)c(CNC(=O)CN2C(=O)CCn3nc(-c4cn(C)c5ccccc45)cc32)c1 -8.77%
COc1ccccc1CNC(=O)c1ccc(CS(=O)c2ccccc2Cl)o1 (stereo unspecified) -10.1%
CCN1CCc2nc3sc(C(=O)Nc4ccccc4OC(F)(F)F)c(N)c3cc2C1 -7.94%
COc1cc(OC)cc(-c2nc3nc(C)c(CCC(=O)Nc4ccc(C)cc4)c(C)n3n2)c1 -11.7%
CC1CCC2(CC1)N=C(c1ccccc1)C(=O)N2CC(=O)Nc1ccc(F)c(Cl)c1 (stereo unspecified) -6.53%
CCOc1ccc(NC(=O)c2cc(S(=O)(=O)N3CCCC3)c[nH]2)cc1 -5.17%
CC1CCN(S(=O)(=O)c2ccc3c(ccn3CCC(=O)NCc3ccc(N(C)C)cc3)c2)CC1 12%
Cc1c(C(=O)NCc2ccccc2Br)oc2ccc3c(c12)C(=O)CC(C)(C)O3 -7.58%
CCc1nn(CC(=O)N2CCN(c3ccc(Cl)cc3)CC2)c(=O)c2cc3occc3n12 13.7%
COc1ccc(CCn2cc3c(c2-c2ccc(Br)cc2)c(=O)n(C)c(=O)n3C)cc1OC -14%
Cc1ccccc1NC(=O)Cn1c(=O)n(CC2CCC(C(=O)NCCc3ccccc3)CC2)c(=O)c2ccccc21 (stereo unspecified) -6.05%
Cc1ccc2nc(COc3ccccc3NC(=O)Nc3ccc(F)c(Cl)c3)cc(=O)n2c1 -5.98%
CCOC(=O)c1c(N)n(-c2cccc(C)c2C)c2nc3ccccc3nc12 -12.5%
COc1ccc2c(c1)C=C(C(=O)NCc1cc(Br)ccc1OC)CO2 2.77%
COC(=O)c1cnc(N2CCN(c3ccccc3OC)CC2)c2ccccc12 2.25%
COc1ccc(Br)cc1C1CC(=O)Nc2c1c(C)nn2-c1nc(C)cc(C)n1 (stereo unspecified) -9.77%
CCOc1ccccc1NC(=O)CCS(=O)(=O)c1cccc2nsnc12 -4.98%
Cc1ccc(CCNC(=O)c2nnc(Cc3cccc(F)c3)o2)cc1 -10%
COc1ccc(N2CCN(S(=O)(=O)c3ccc(-c4coc(C)n4)cc3)CC2)cc1 -7.96%
Cc1ccc(F)cc1NC(=O)CCSc1nc(-c2ccco2)cc(C(F)(F)F)n1 5.17%
COc1ccccc1NC(=O)c1oc2ccccc2c1NC(=O)COc1ccccc1OC -14.1%
CCSc1ncc(Cl)c(C(=O)Nc2c(C(=O)c3ccccc3)oc3ccccc23)n1 -6.33%
COc1ccc(Cl)cc1-n1c(CCC(=O)O)ccc1-c1ccc(C)cc1 4.72%
CC(C)Oc1ccc(CNC(=O)C2CCN(c3nc4ccccc4n(C)c3=O)CC2)cc1 -2.14%
C#CC(C)(CC)NC(=O)Cn1nnc(-c2ccc(OCc3c(F)cccc3Cl)cc2)n1 (stereo unspecified) -21%
CCOC(=O)c1ccccc1NC(=O)c1nn(-c2ccc(OC)c(Cl)c2)c(=O)c2c1c1ccccc1n2C 22.8%
COc1ccc(OC)c(NC(=O)CSC2=Nc3ccccc3C3=NC(CC(=O)NCc4ccc(F)cc4)C(=O)N23)c1 (stereo unspecified) -6.91%
CCCCCn1c(CCCNC(=O)c2ccccc2OC)nc2ccccc21 -12.7%
COC(=O)CN1C(=O)CSc2ccc(S(=O)(=O)Nc3cc(C)ccc3C)cc21 2.15%
Cc1oc2ncn(CC(C)C)c(=O)c2c1C(=O)N1CCN(c2ccccc2F)CC1 19.9%
CCc1nn(CC(=O)Nc2cccc(C)c2C)c(=O)c2cc3sccc3n12 6.85%
COc1ccc(CNC(=O)CSCc2nc(-c3ccccc3F)oc2C)cc1 -11%
CCCC(=O)Nc1ccc(NC(=O)c2sc3ccccc3c2Cl)cc1 -17.3%
CCc1ccc(NC(=O)c2cc3c(=O)n(Cc4cccnc4)ccc3nc2C)cc1 -7.76%
COc1ccc(Cl)cc1S(=O)(=O)N1CCC(c2ccncc2)CC1 -15.5%
COc1ccccc1-n1c(-c2ccc(C)cc2)cn2c3c(=O)n(C)c(=O)n(C)c3nc12 9.66%
COc1ccc(CN2C(=O)C(NC(=O)c3cccc(C)c3)(C(F)(F)F)N=C2c2ccccc2)cc1 (stereo unspecified) 9.97%
Cc1ccc(C(=O)NCCSc2c(C)[nH]c3ccccc23)cc1C -7.06%
Cc1cccc(C(=O)N2c3nc(-c4ccco4)nn3C3(CCCCC3)[C@@H]3CCCC[C@@H]32)c1 -2.39%
CCc1ccccc1NC(=O)Cn1c(=O)n(CC2CCC(C(=O)NCCc3ccccc3)CC2)c(=O)c2ccccc21 (stereo unspecified) -9.17%
COc1ccc(CNc2nc(-c3ccc(Cl)cc3)nn2S(=O)(=O)c2ccc(C)cc2)cc1 -11.7%
O=c1cc(COc2cccc(C(F)(F)F)c2)nc2sc3c(n12)CCCC3 20.1%
CCOC(=O)N1CCC(NC(=O)c2cnn(-c3cccc(C)c3)c2C2CCN(C(=O)OC(C)(C)C)CC2)CC1 -7.69%
COc1ccccc1CNS(=O)(=O)c1cc(Br)cc2c1N(C(C)=O)C(C)C2 (stereo unspecified) -8.34%
O=S(=O)(c1ccc2nc(N3CCN(c4cccc(Cl)c4)CC3)ccc2c1)N1CCCCC1 -6.86%
Cc1cc2c(cc1C)C(c1cccc(OC(C)C)c1)CC(=O)N2 (stereo unspecified) -14.4%
COc1ccc(NC(=O)CSc2nnc(-c3nnn(-c4ccc(F)cc4)c3C)o2)cc1 -10.1%
CCOc1ccc(CNC(=O)c2ccc(CS(=O)c3ccccc3)o2)cc1 (stereo unspecified) -14.1%
Cc1ccc(NC(=O)Nc2sc3nc4n(c(=O)c3c2C)CCC(C)CC4)c(Cl)c1 (stereo unspecified) -5.4%
CCOc1cc(C2C(C(=O)OC)=C(C)NC3=C2C(=O)c2ccccc23)ccc1O (stereo unspecified) -3.7%
Cc1ccc(-c2cn3c(n2)sc2cc(C(=O)NCc4cccs4)ccc23)c(C)c1 5.34%
CCCn1c(NCc2ccccc2F)nc2ccccc21 -8.61%
Cc1ccc(S(=O)(=O)N(CC(=O)Nc2ccc(Cl)cc2Cl)c2ccccc2C)cc1 -14.6%
O=C(c1cccs1)c1cn(CCOc2ccc(Cl)cc2)c2ccccc12 -14.8%
COc1cc(OC)c(NC(=O)N2CC3CCCN3c3ccccc32)cc1Cl (stereo unspecified) -4.34%
Cc1cc(NC(=O)c2cccc(Cl)c2)ccc1-c1cc2ccccc2oc1=O -17.4%
Cc1cc(C)cc(NC(=O)CCS(=O)(=O)c2cc3c4c(c2)CCN4C(=O)CC3)c1 -5.47%
O=C(Nc1ccc2nc(SCCOc3ccccc3)sc2c1)c1ccco1 -16.3%
Cc1ccccc1C(=O)Nc1sc2c(c1C(=O)N1CCC(C)CC1)CCCC2 -10.6%
CCOc1ccc(CNC(=O)C2CCCN(c3nnc(C)c4c(C)n(-c5ccccc5)nc34)C2)cc1 (stereo unspecified) -17.4%
COc1ccc(S(=O)(=O)NCc2cccn2Cc2cccc(C)c2)cc1 -13.3%
COCCCNC(=O)c1ccc(NC(=O)c2nsc3ccccc23)cc1 2.98%
CCc1cc2c(cc3c(=O)n(CC(=O)N4CCN(c5cc(Cl)ccc5C)CC4)nc(CC)n32)s1 3.78%
COc1ccc(OC)c(NC(=O)/C=C/c2ccc(C)o2)c1 7.39%
CCN1CCN(c2cc(C)c3cc(NC(=O)c4cc(Cl)ccc4OC)ccc3n2)CC1 -33.9%
Cc1cccc(CC(=O)Nc2cccc(-c3cn4cccnc4n3)c2)c1 27.8%
CCC(=O)N1CCc2cc(Br)cc(S(=O)(=O)CCC(=O)NCCc3ccc(OC)c(OC)c3)c21 5.01%
COc1cc(NC(=O)CCNC(=O)Cn2ccc3ccccc3c2=O)cc(OC)c1OC -5.74%
CCN(c1ccc(Cl)cc1)S(=O)(=O)c1nnc(NC(=O)c2ccco2)s1 -13.6%
Cc1ccc(C)c(N2CCN(C(=O)Cn3ncc4c(=O)oc5ccc(C)cc5c43)CC2)c1 -13.6%
CCC(=O)N1CCc2cc(S(=O)(=O)NC(C(=O)Nc3ccc(C(C)=O)cc3)C(C)C)ccc21 (stereo unspecified) -8.36%
CC(=O)c1c(C)n(S(=O)(=O)c2ccc(Cl)cc2)c2ccc(NS(=O)(=O)c3ccc(Cl)cc3)cc12 -15.8%
O=C1CC(c2ccc(F)cc2F)c2cc3c(cc2N1)OCO3 (stereo unspecified) -10.5%
Cc1ccc(C)c(NC(=O)CSC2=Nc3ccccc3N=C(c3ccc(F)cc3)C2)c1 -7.52%
COc1cccc(-c2nnc3n(CCc4ccccc4)c(=O)c4ccccc4n23)c1O -1.81%
C[C@@]12CCC(=O)C=C1CC[C@H]1C2[C@@H](O)C[C@]2(C)[C@@H]1CC[C@@]2(O)C(=O)COC(=O)C1CCCC1 (stereo partly specified) -4.6%
COc1ccc(Cl)cc1NC(=O)CSc1nc(-c2cccs2)cc(C(F)(F)F)n1 -13%
